# Laboratory results published in the supplement of paper PMC10477191.
# ± gives the standard deviation of the averaged measurements.
# What was measured:
# Assay in all cases: odor-evoked OSN spike response (post minus pre-stimulus); higher = stronger neuronal excitation
# Details in all cases: odor dilution: 10^-4
# [1] = tested on: Drosophila ezoana antennal basiconic sensillum ab1
# How it was run: (§1)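 Spike frequency was compared between 1-second windows before and after each stimulus in Auto Spike software. That change, averaged over replicate sensilla, is the response. Each stimulus was a 500 ms air pulse over filter paper carrying 10 µl of odorant at 10^−4 in mineral oil or DMSO, delivered into a humidified, charcoal-filtered 1.5 l min^−1 stream. A tungsten electrode recorded at the base of antennal basiconic sensilla of restrained adult flies, with up to 3 sensilla per fly.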
# [2] = tested on: Drosophila ezoana antennal basiconic sensillum ab3
# How it was run: as §1
# [3] = tested on: Drosophila virilis antennal basiconic sensillum AB2
# How it was run: as §1
smiles,measurement,setting,value
CC(C)=O [acetone],odor-evoked OSN spike response,[1],67.1 ± 24 spikes/s
same,odor-evoked OSN spike response,[2],63.3 ± 28 spikes/s
same,odor-evoked OSN spike response,[3],53.7 ± 24 spikes/s
